In the supplement of paper PMC6555819:

Each sequence was assayed on RXRa homodimer (NR concentration 180 nM) (assay: PBM binding z-score (relative to random genomic background probes); higher = stronger binding; sequences stand for … in GC…GCGATTGACAGCGTAGAATGAAGG).
Procedure, shortened: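 Ligand-free nuclear receptor dimers were applied to custom Agilent 4×180K protein-binding microarrays whose double-stranded probes carried direct-repeat seeds, single-nucleotide variants, half-site ablations and random human genomic background sequences in 34-nt variable regions. Incubation lasted 1 h. Binding z-scores were computed against the random background probes from regression-normalized fluorescence.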
In the case of TCGAGTAGGTTACGGGGTCATTCAGGGATGAAGA, the PBM binding z-score is reported as 7.78.
Work on CGTCCAAGGTCAATGTTAGGTCAGTGAAAGCATT yielded a PBM binding z-score of 5.27.
With CAACCTAGGTCACGAAAGGTCAAAGTCGAATGAC the PBM binding z-score was 8.43.
CGTCAAAGTTCACCTAAGGTAACGTAAAGCACGC gave a PBM binding z-score of 5.09.
Sequence TTACCAAGGTGACCTGAGGTCGTTGATCCAACTC has a PBM binding z-score of 3.64.
In the case of CTCGAAAGGTCAGTTGAGGTGAGTATACGGATAA, the PBM binding z-score is reported as 5.93.
Sequence CGTCCAAGGTCAGAGAGGTCATTGAATGCCGAGT has a PBM binding z-score of 6.75.
Work on TAGCCTAGGTTATGCGGGCCAGTATAGTGTCGGC yielded a PBM binding z-score of 0.14.
In the case of CAAACTAGGTCAAAGGTCAAAGTAGAGCCAACCA, the PBM binding z-score is reported as 10.3.
CCGAGTAGGTTACGTGGGGGCATTCAGTGCGAAT gave a PBM binding z-score of 2.12.
TTACCAAGGTCAGCTGAGGTCGTTGATCCAACTC was tested, and the PBM binding z-score was 4.69.
GCATATAGGTAATTCAAGGTGAAAGTCCGATTGT was tested, and the PBM binding z-score was 0.756.
GATACAGGGTGAGCTAGAGGCCAGAGTATGGAAA gave a PBM binding z-score of 0.342.
With CCTAGCAGGCCAATCGGGGTCACTCAAGGCTTGA the PBM binding z-score was 6.01.
ACTAGGTGGTCAGCTGAGGTCACACACAATTCGG gave a PBM binding z-score of 4.06.
For TCTAGTAGGTCACGGAGGTCACACACGACGGGTA, the PBM binding z-score was 7.26.
With CCTACTGGGCCACGTAAGGTCATTGATTCAGTGA the PBM binding z-score was 3.33.
Work on ACTAGTAGGTCAGCTGAGGTCACACACAATTCGG yielded a PBM binding z-score of 6.29.
CCGAGTAGGTTACGAGGAGGCATTCAGTGCGAAT showed a PBM binding z-score of 0.427.
Sequence CGTCCAAGGTCAAAGGTCAGGGAAGAGATGACGG has a PBM binding z-score of 10.4.
For CCGAGTAGGTTACGAGGCGGCATTCAGTGCGAAT, the PBM binding z-score was 0.329.
Work on CAAACTAGGTCACCGTAAGGTCAAAGTCCGCATG yielded a PBM binding z-score of 6.67.
